Assay outcomes as filed in PubChem.
TDP1 cell CPT – growth inhibition of DT40 Tdp1-/-;hTDP1 cells with camptothecin (screen for TDP1 inhibitors); chicken DT40 Tdp1-/-;hTDP1 cells + 20 nM CPT, ATP luminescence, 48 h; Potency, µM (doses to about 46.2 µM), inactives show at the highest dose activity change, negative = growth inhibition, most hits filed as inhibitors; 420,000 tested, 12% active; further: potency means the concentration at half of the fitted maximal effect; nearly all actives have a fitted effect of over 55% in size
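Cell growth measured by CellTiter-Glo luminescence after a minimum 48 h, 37 C compound exposure with 20 nM CPT in Tdp1-knockout DT40 cells stably expressing hTDP1, seeded 400/well; qHTS titration format.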
DT40 TDP1 no CPT – qHTS for Inhibitors of human tyrosyl-DNA phosphodiesterase 1 (TDP1): qHTS in cells in absence of CPT. DT40 Tdp1-/- hTDP1 cells, no CPT, ATP luminescence, 48 h. Potency, µM (highest dose often 46.2 µM), for inactives: at the top dose activity change, negative = growth inhibition, usual class: inhibitors. 420,000 tested, 15% active; further: potency means the concentration at half of the fitted maximal effect; nearly all actives have a fitted effect of over 55% in size
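A cellular qHTS used chicken DT40 cells lacking endogenous Tdp1 but carrying stably transfected human TDP1. Compounds were applied without camptothecin, and cell growth kinetics were judged by ATP-dependent luminescence after ≥48 hr.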
CtBP-E1A blk – blocks the CtBP interaction with E1A | AlphaScreen GST-E1A/His-CtBP binding, 1536-well; active compounds read low | activity change, % (no concentration beside the values) | 340,000 tested, 0.49% active; in the data active means activity change below about -65%; inconclusive means mostly about -30% to -63%
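Protein mix (5X: 125 nM each GST-E1A, His-CtBP) was incubated with pinned compound 2 h at 37 deg C in dark, in 50 mM Tris pH 8.0 buffer with 300 mM NaCl. Glutathione donor and nickel acceptor beads followed; AlphaScreen signal read after 1 h.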
IL-1B inflam inh – blocks inflammasome-driven IL-1 beta release | THP-1 LPS/ATP IL-1B secretion, AlphaLISA, 16 h; active compounds read low | 360,000 tested, 4.7% active | activity change, % at 57.5 µM; in the data active means activity change below about -50%; inconclusive means mostly about -30% to -49%
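THP-1 cells pretreated 1 hr with compounds (up to 57.5 uM final), then stimulated with LPS (250 ng/mL final) plus ATP (1.25 mM final); secreted IL-1B measured by AlphaLISA after 16 hr, decreased signal indicating inhibition.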
TDP1 inh – blocks human tyrosyl-DNA phosphodiesterase 1; Q9NUW8; recombinant TDP1, AlphaScreen DNA substrate cleavage; Potency, µM (titrated, usually from 130 µM), without a hit: at the highest dose activity change, negative = inhibition, hits mostly inhibitors; 350,000 tested, 0.28% active; AID 485290; further: potency means the concentration at half of the fitted maximal effect; nearly all actives have a fitted effect of over 40% in size
Target sequence (Q9NUW8 whole entry, looked up): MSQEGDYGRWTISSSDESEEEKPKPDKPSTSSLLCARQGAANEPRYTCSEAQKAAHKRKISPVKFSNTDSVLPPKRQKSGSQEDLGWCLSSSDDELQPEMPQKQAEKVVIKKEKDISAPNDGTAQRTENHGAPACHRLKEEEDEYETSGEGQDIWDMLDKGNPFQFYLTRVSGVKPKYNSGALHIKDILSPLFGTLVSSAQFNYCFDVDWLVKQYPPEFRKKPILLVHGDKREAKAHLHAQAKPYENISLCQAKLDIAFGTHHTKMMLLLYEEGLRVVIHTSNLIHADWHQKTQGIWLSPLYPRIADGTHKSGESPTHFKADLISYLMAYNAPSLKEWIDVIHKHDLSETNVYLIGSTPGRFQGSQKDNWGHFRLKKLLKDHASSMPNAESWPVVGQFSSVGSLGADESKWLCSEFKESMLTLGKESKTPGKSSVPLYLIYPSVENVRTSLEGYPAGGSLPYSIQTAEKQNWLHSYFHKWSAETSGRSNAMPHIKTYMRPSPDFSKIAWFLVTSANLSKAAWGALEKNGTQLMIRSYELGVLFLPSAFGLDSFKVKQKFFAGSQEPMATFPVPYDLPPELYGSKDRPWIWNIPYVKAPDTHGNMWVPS
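Recombinant E. coli-expressed Tdp1 (1 nM) preincubated with compound 15 min at RT, then 5'-biotin/3'-phosphotyrosine-FITC DNA substrate (15 nM) added for 5 min. AlphaScreen beads (10 ug/ml) added, 10 min RT; tyrosine-FITC cleavage read as signal loss.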
Six1-Eya2 inh – Six1/Eya2 interaction inhibition. AlphaScreen GST-Six1/His-Eya2 binding, biochemical; active compounds read low. AID 651725. Q15475+O00167. 360,000 tested, 0.56% active. activity change, % (test concentration not listed); in the data active means activity change below about -65%; inconclusive means mostly about -30% to -63%
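Homogeneous AlphaScreen proximity assay pairing GST-Six1 with His-tagged Eya2 (added as 5X mix: 250 nM and 500 nM) in 50 mM Tris pH 8.0, 300 mM NaCl, 1 mM TCEP. Glutathione donor and nickel acceptor beads; 1 h, 37 °C, dark.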
The depositor's hits bear a star; i = inactive; ? = inconclusive; . = no result shown; [ ] = remark or other dose. Only some compounds are listed: those with a hit (about 18% of all), similar ones and a draw of the others. Unless noted, the call rests on the fitted dose curve; in most records, active means well fitted curve in the direction sought with a large enough effect; inconclusive means small, poorly fitted or top-dose-only effect, or another doubt; inactive means no such curve, though single readings can be large; an effect the other way counts as inactive or inconclusive. On the % scale 0 is the no-effect control and ±100 the full control effect.

SMILES	TDP1 cell CPT	DT40 TDP1 no CPT	CtBP-E1A blk	IL-1B inflam inh	TDP1 inh	Six1-Eya2 inh
Cc1ccc(NCc2cccnc2)c(Br)c1	0.0%	-16.9%	-4.8	-12.6	-3.8%	4.6
Cc1ccc(CNC(=O)C(C)n2nc(C)c3sc4ccccc4c3c2=O)cc1 (configuration not stated)	?	?	.	.	2.9%	.
COc1ccc(-c2nc3ccc(Cl)cn3c2Cc2cccc(F)c2)cc1OC	23.1µM*	20.6µM*	2.2	0.0	.	-1.1
Cc1c(C(=O)NCc2ccc3c(c2)OCCO3)sc(=O)n1Cc1ccccc1C#N	?	16.4µM*	-4.6	-15.0	.	1.1
O=C(CC1C(=O)NCCN1Cc1ccc(-c2ccccc2)cc1)NCc1ccccc1 (configuration not stated)	?	?	-0.1	-56.9*	2.4%	-4.7
O=C(Cc1ccc(OCCCc2ccccc2)cc1)NO	11.2µM*	14.1µM*	.	.	.	.
CSc1nc(Oc2ccc(F)cc2F)cc(C(F)(F)F)n1	7.2%	?	3.5	2.9	4.8%	31.3
COc1ccccc1NC(=O)c1cc(S(=O)(=O)N2CCc3ccccc32)ccc1F	18.4µM*	?	1.1	19.1	2.5%	-1.4
Cc1c(C(=O)NCc2ccc3c(c2)OCCO3)sc(=O)n1Cc1ccc2c(c1)OCO2	?	?	-19.9	-8.3	.	-22.1
CC(C)(C)N1C(=O)c2ccc(C(=O)Nc3ccc(O)cc3)cc2C1=O	?	16.4µM*	14.4	?	6.2%	8.8
CCN1CCCC1CNS(=O)(=O)c1c(C)cc(C)cc1C (configuration not stated)	-1.7%	-45.3%	-11.2	-9.2	.	-23.9
COc1ccccc1C(=O)NCC(=O)N/N=C/c1cc(Br)ccc1OCc1ccccc1	?	23.1µM*	-11.8	-77.7*	0.0%	-11.0
COCCn1c(=N)c(C(=O)NC(C)c2ccccc2)cc2c(=O)n3cc(C)ccc3nc21 (configuration not stated)	8.9%	-10.1%	.	.	.	.
CC(C)c1ccc(NC(=O)c2cc(S(=O)(=O)NCCC3=CCCCC3)ccc2F)cc1	18.4µM*	18.4µM*	.	.	-5.2%	.
CC(=NNc1nc2ccccc2s1)c1ncccn1	-76.0%	0.0206µM*	0.0	-0.4	.	-92.4*
CCN(CC)CCN(C)C(c1cc2ccccc2o1)c1nnnn1C(C)(C)C (configuration not stated)	?	?	4.6	12.6	.	-2.8
CCCS(=O)(=O)N1CCC(C(=O)N2CCCC2)CC1	0.8%	0.3%	1.5	0.1	5.7%	8.2
O=C(Nc1ccccc1)c1ccc(S(=O)(=O)NCC2CCCO2)cc1 (configuration not stated)	-25.9%	-22.8%	5.9	9.4	0.0%	-0.1
COc1ccc(N(C(=O)c2ccc(OC)c(OC)c2)S(=O)(=O)c2ccc(Cl)cc2)cc1	25.9µM*	20.6µM*	.	.	0.4%[12.3 µM]	.
COc1ccc(S(=O)(=O)N2CCOCC2)cc1NC(=O)c1cccc2c(=O)c(C)c(-c3ccccc3)oc12	?	5.17µM*	5.7	-27.8	0.0%	-8.4
COc1cccc(CNC(=O)CN(C)S(=O)(=O)c2ccc3[nH]c4c(c3c2)CCCC4)c1	?	?	.	.	5.0%	.
Cc1nnc(NC(=O)c2ccc(S(=O)(=O)N(C)Cc3ccccc3)cc2)o1	?	23.1µM*	-28.2	25.9	9.7%	-20.6
CSC1=NNC(c2ccc(C(C)(C)C)cc2)=NN1	-14.3%	-23.2%	7.9	-7.4	.	6.7
CCOC(=O)N1CCN(C(=O)CN(c2cccc(C)c2)S(=O)(=O)c2ccccc2)CC1	3.7%	-14.1%	1.8	-12.2	5.2%	1.9
CCCNC(=O)c1ccccc1NC(=O)c1cccc(-n2cnnn2)c1	?	?	-13.4	?	0.1%	-0.4
SMILES	TDP1 cell CPT	DT40 TDP1 no CPT	CtBP-E1A blk	IL-1B inflam inh	TDP1 inh	Six1-Eya2 inh
COC(=O)c1ccc(NC(=O)C2CC(=O)OC2c2ccccc2)cc1 (configuration not stated)	-6.7%	-26.7%	9.9	15.8	.	-15.8
COc1ccc(C(=O)C[n+]2cc(Br)cc3ccccc32)cc1	?	22.4µM*	.	.	.	.
Cc1c(NC(=O)Nc2ccc(Cl)c(Cl)c2)sc2nc3n(c(=O)c12)CCC(C)CC3 (configuration not stated)	5.17µM*	8.2µM*	.	.	-2.0%	.
C=CCNC(=O)Nc1ccc2nc(C)sc2c1	16.4µM*	?	-19.1	-26.9	2.7%	-10.4
c1ccc(-c2ccc(SCc3cccnc3)nn2)nc1	?	?	-88.9*	0.0	2.6%	-90.6*
COc1ccc(-c2cn3nc(N4CCCC(C(=O)Nc5cccc(Cl)c5C)C4)sc3n2)cc1 (configuration not stated)	?	20.6µM*	.	.	2.5%	.
CC(C)c1ccc(C(C)NCCS(=O)(=O)c2ccc(Cl)cc2)cc1 (configuration not stated)	20.6µM*	11.6µM*	-3.3	-77.2*	4.0%	4.1
COc1ccccc1C(=O)N1CCN(CCNC(=O)C(=O)Nc2ccc(Br)c(C)c2)CC1	?	10.3µM*	-6.5	-4.4	0.5%	-2.0
CCOc1ccc(N2CC(C(=O)NCCc3ccccc3)CC2=O)cc1 (configuration not stated)	2.7%	-15.0%	-6.2	i	-0.3%	9.1
COc1ccc(OC)c(NC(=O)c2cc(-c3ccc(F)cc3OC(C)C)n[nH]2)c1	16.4µM*	20.6µM*	-24.8	-16.6	.	-14.1
COc1ccc(Nc2cc(C(=O)NCCCN(C)C3CCCCC3)c3ccccc3n2)c(OC)c1	?	?	.	.	9.3%	.
COc1cccc(CS(=O)(=O)c2nnnn2C2CCCCC2)c1	.	.	.	.	6.2%	.
O=C(CSc1ccc(Cl)cc1)Nc1ccc(N2CCN(c3ccccc3)CC2)c(F)c1	?	?	6.4	14.8	2.1%	0.1
COc1ccc(N2CCN(c3cc(C)c4cccc(C)c4n3)CC2)cc1	?	-25.4%	-8.8	5.1	5.9%	-23.5
CCN(CC(=O)Nc1ccc(NC(C)=O)cc1)C(=O)c1cc(S(=O)(=O)N2CCCCCC2)ccc1OC	-12.3%	-10.6%	-5.7	-11.6	.	-4.4
COC(=O)c1cc(OC)c(OC)cc1NCC(=O)Nc1ccc(OC)c(OC)c1	20.6µM*	13µM*	-26.7	7.5	0.0%	?
O=C(CSc1ccc(Cl)cc1)Nc1cccc(-c2nc3ccccc3[nH]2)c1	9.2µM*	10.3µM*	-27.2	-8.6	-5.3%	2.8
CCC(C(=O)NCCc1ccc(OC)c(OC)c1)n1nc(C)c2sc3ccccc3c2c1=O (configuration not stated)	9.2µM*	8.2µM*	.	.	0.0%	.
FC(F)(F)c1ccccc1-c1nc(NCCN2CCOCC2)c2ccccc2n1	-0.2%	-10.5%	.	.	.	.
Cc1cccc(C(=O)N[C@H](C(=O)Nc2nc(C)cs2)C(C)C)c1	8.2µM*	7.31µM*	-2.1	10.2	3.4%	-15.4
